From PubChem BioAssay (NCI) come the findings set out here.

About 83,000 compounds went through this panel and 20% of them were active in at least one assay; those are over-represented in the sample as a whole.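 Negative percent growth values reflect cell death: -40 means 40% of the cells present at the start died, and -100 means all died.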 A number with no mark means an inactive call. Activity calls are given as the source filed them. Rule for the calls: active = growth percent below 10; inactive = the rest.

Test in all cases: NCI-60 one-dose screen, 48 h (100 = growth as untreated, 0 = no growth, -100 = all killed)
One test relates to EKVX NSCLC. The settings on record: 10 µM unless noted.
The subject of a further test is SN12C renal. As to conditions: 10 µM unless noted.
The subject of the next test is UO-31 renal. The settings on record: 10 µM unless noted.
In the next test the test system is TK-10 renal. The settings on record: 10 µM unless noted.
The test system of another test is ACHN renal. As to conditions: 10 µM unless noted.
Another test relates to CAKI-1 renal. The settings on record: 10 µM.
The next test concerns CCRF-CEM leukemia. The settings on record: 10 µM unless noted.
The test system of a further test is MOLT-4 leukemia. As to conditions: 10 µM unless noted.
The subject of a further test is SR leukemia. The settings on record: 10 µM unless noted.
The next test has as its system RPMI-8226 leukemia. As to conditions: 10 µM unless noted.
The next test has as its system OVCAR-8 ovarian. The settings on record: 10 µM unless noted.
The test system of a further test is OVCAR-5 ovarian. The settings on record: 10 µM unless noted.
Another test concerns OVCAR-4 ovarian. The settings on record: 10 µM unless noted.
The subject of the next test is SK-OV-3 ovarian. The settings on record: 10 µM unless noted.
The next test relates to IGROV1 ovarian. As to conditions: 10 µM unless noted.
Another test relates to HS 578T breast. The settings on record: 10 µM unless noted.
The test system of the next test is NCI/ADR-RES ovarian. The settings on record: 10 µM unless noted.
Another test relates to A498 renal. The settings on record: 10 µM unless noted.

As to `Cc1ccc(NC(=O)N[C@@H](Cc2cc(F)cc(F)c2)C(=O)NC2C(=O)N3CCC[C@H]3C(=O)N3CCCC[C@H]3C(=O)N[C@@H](C)C(=O)N3C[C@H](C)C[C@H]3C(=O)O[C@H]2C)c(F)c1` (some centres not stated), the growth in the test on EKVX NSCLC was 29.5%; in the test with SN12C renal, 23.5%; in the test with UO-31 renal it was 30.2%; in the test on TK-10 renal, 53.9%; with ACHN renal it was 32.1%; with CAKI-1 renal, 22.2%. Also, the growth in the test with CCRF-CEM leukemia is 34.2%; in the test with MOLT-4 leukemia, 40.3%; with SR leukemia it was 30.6%; with RPMI-8226 leukemia it was 11.6%; in the test on OVCAR-8 ovarian, 21.6%; in the test on OVCAR-5 ovarian it was 36.3%. Further, the growth in the test on OVCAR-4 ovarian was 23.9%; in the test with SK-OV-3 ovarian it was 23.9%; in the test with IGROV1 ovarian, 47.5%; with HS 578T breast, 28.9%; in the test with NCI/ADR-RES ovarian, 20.1%.

For the compound `COc1cnc2c(c1)C(=O)c1c-2n(CCCNCC2CC2)c(=O)c2cc(F)ccc12`, the growth is 13.3% with EKVX NSCLC; 0.563% (active) in the test with SN12C renal; -81.7% (active) in the test with UO-31 renal; -32.9% (active) with TK-10 renal; -62% (active) in the test on ACHN renal; -27.2% (active) with CAKI-1 renal. Besides, the growth was -31% (active) in the test on A498 renal; -2.04% (active) in the test with CCRF-CEM leukemia; -61.6% (active) in the test on OVCAR-8 ovarian; -6.47% (active) in the test on OVCAR-5 ovarian; -4.75% (active) with OVCAR-4 ovarian; -38% (active) with SK-OV-3 ovarian. Besides, the values for the growth in the test on IGROV1 ovarian, with HS 578T breast and with NCI/ADR-RES ovarian were 10.3%, 26.1% and 5.01% (active), respectively.

Take `Cc1cn(-c2cc(NC(=O)c3cncc(C#Cc4cnc5ccc(O[C@@H]6CCOC6)nn45)c3)cc(C(F)(F)F)c2)cn1`: the growth in the test on EKVX NSCLC was -9.97% (active); in the test on SN12C renal, -8.41% (active); with UO-31 renal, -13.3% (active); in the test on TK-10 renal it was -19.2% (active); with ACHN renal, -93.6% (active); in the test on CAKI-1 renal it was 1.07% (active). The growth with CCRF-CEM leukemia was 0.641% (active); in the test on MOLT-4 leukemia, 2.18% (active); in the test on SR leukemia, -35.6% (active); in the test with RPMI-8226 leukemia, -29.8% (active); in the test on OVCAR-8 ovarian, -49.7% (active); in the test on OVCAR-5 ovarian it was 0.672% (active). Moreover, the growth in the test with OVCAR-4 ovarian is -33.1% (active); in the test on SK-OV-3 ovarian, -22.3% (active); with IGROV1 ovarian it was -9.41% (active); with HS 578T breast it was -25.1% (active); in the test on NCI/ADR-RES ovarian it was 40.4%.

On to `O=C1Nc2cc(OC(F)(F)F)ccc2Oc2ccc(-c3ccnc(N4CCNCC4)c3)cc21`, for which the growth with EKVX NSCLC is 41.2%; in the test with SN12C renal, -26.9% (active); with UO-31 renal, 1.72% (active); in the test on TK-10 renal, 27.8%; with ACHN renal, 2.57% (active); with CAKI-1 renal, -36.1% (active). Moreover, the growth with CCRF-CEM leukemia was -6.19% (active); in the test on MOLT-4 leukemia, -0.166% (active); in the test with SR leukemia, -44% (active); with RPMI-8226 leukemia, -50.9% (active); in the test on OVCAR-8 ovarian it was 20.9%; in the test on OVCAR-5 ovarian it was 14.7%. The growth is 48% in the test with OVCAR-4 ovarian; 20.5% in the test on SK-OV-3 ovarian; -1.58% (active) with IGROV1 ovarian; 2.5% (active) in the test with HS 578T breast; 5.35% (active) in the test on NCI/ADR-RES ovarian.

With `CS(=O)(=O)c1nccc(-c2c(-c3ccc(F)c(OCCc4ccccc4)c3)nc3sccn23)n1`, the growth in the test on EKVX NSCLC was 59.5%; with SN12C renal, 83.7%; in the test with UO-31 renal it was 85.5%; in the test on TK-10 renal it was 100%; in the test with ACHN renal, 90%; with CAKI-1 renal, 84%. Moreover, the growth was 90.4% in the test on A498 renal; 84.2% in the test with CCRF-CEM leukemia; 54.7% in the test with RPMI-8226 leukemia; 87.5% with OVCAR-8 ovarian; 100% in the test on OVCAR-5 ovarian; 98.4% in the test on OVCAR-4 ovarian. Further, the growth in the test with SK-OV-3 ovarian was 121%; with IGROV1 ovarian, 59.3%; with HS 578T breast, 113%; in the test with NCI/ADR-RES ovarian, 95.9%.

As to `Cn1cc(-c2nn3cc(-c4cccnc4)nc3s2)c2ccccc21`, the growth was 43.8% with EKVX NSCLC; 33.4% in the test on SN12C renal; 32.2% in the test on UO-31 renal; 80.5% in the test with TK-10 renal; 48.1% in the test on ACHN renal; 43.5% in the test on CAKI-1 renal. In addition, the growth in the test on A498 renal was 36.6%; in the test on CCRF-CEM leukemia, 38%; in the test with RPMI-8226 leukemia, 30.4%; in the test on OVCAR-8 ovarian, 36.4%; with OVCAR-5 ovarian, 36.6%; with OVCAR-4 ovarian, 76.6%. In addition, the growth in the test on SK-OV-3 ovarian was 50.7%; in the test on HS 578T breast it was 31.3%; with NCI/ADR-RES ovarian it was 18.9%.

Take `Cc1ccccc1NC1CC(=O)N(c2ccc(Cl)cc2Cl)C1=O` (configuration not stated): the growth with EKVX NSCLC was 96.7%; in the test on SN12C renal, 103%; in the test on UO-31 renal, 92.3%; with TK-10 renal, 99.3%; in the test with ACHN renal, 104%; with CAKI-1 renal, 89.9%. Also, the growth was 112% with CCRF-CEM leukemia; 117% in the test on MOLT-4 leukemia; 102% in the test on SR leukemia; 102% with RPMI-8226 leukemia; 103% with OVCAR-8 ovarian; 107% with OVCAR-5 ovarian. The growth in the test on OVCAR-4 ovarian was 97.5%; in the test on SK-OV-3 ovarian, 108%; in the test on IGROV1 ovarian, 101%; in the test with HS 578T breast, 99.6%; with NCI/ADR-RES ovarian, 99.9%.

Take `C=CCn1c(SCC(=O)Nc2cccc(C(=O)/C=C/c3ccccc3)c2)nc2ccccc2c1=O`: the growth with EKVX NSCLC was 99.3%; in the test on SN12C renal it was 91.1%; in the test with UO-31 renal, 67.4%; in the test with TK-10 renal, 116%; in the test on ACHN renal, 93.9%; in the test with CAKI-1 renal, 80.1%. The growth in the test with A498 renal was 92.9%; in the test on CCRF-CEM leukemia, 72.1%; in the test with RPMI-8226 leukemia it was 2.15% (active); in the test on OVCAR-8 ovarian, 83.3%; in the test with OVCAR-5 ovarian, 101%; in the test on OVCAR-4 ovarian it was 88%. Moreover, the growth in the test on SK-OV-3 ovarian was 122%; with IGROV1 ovarian, 87.6%; in the test with HS 578T breast it was 99.2%; in the test with NCI/ADR-RES ovarian, 87.1%.

Consider `CC1CCc2c(sc3nc(SCC(=O)N/N=C/c4cccc(O)c4O)n(-c4ccccc4)c(=O)c23)C1` (configuration not stated), for which the growth was 85.6% with EKVX NSCLC; 84% in the test on SN12C renal; 73.2% in the test on UO-31 renal; 116% with TK-10 renal; 71.9% in the test on ACHN renal; 76.3% in the test with CAKI-1 renal. In addition, the growth in the test with CCRF-CEM leukemia is 91.9%; in the test with MOLT-4 leukemia it was 85%; with SR leukemia it was 81%; in the test on RPMI-8226 leukemia, 89.1%; in the test with OVCAR-8 ovarian, 90.6%; in the test on OVCAR-5 ovarian, 93.6%. The growth in the test on OVCAR-4 ovarian is 84.7%; in the test with SK-OV-3 ovarian, 107%; with IGROV1 ovarian, 92.9%; in the test with HS 578T breast it was 95.8%; in the test on NCI/ADR-RES ovarian it was 89.1%.
